From the supplement of paper PMC12494721 come the findings set out here.

Conditions in all cases: incubation time: 27 h, anaerobic, 37 °C;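 for the amine columns active = adjusted P below 0.05 in both replicates with a change the same way and a mean fold change under 0.8 or over 1.25; inactive = the rest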
The subject of experiment [1] is Clostridium sporogenes DSM 1664. Kind of experiment: growth (OD595) fold change vs plate DMSO controls (fold change (ratio)); higher = more growth. Put shortly: (§1)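 Growth is the fold change relative to the median of plate DMSO controls. Readings came from anaerobic mGAM cultures in 96-well plates grown for 27 h at 37 °C and read at 595 nm. They were blank-subtracted, corrected for compound background with 20 µM compound solutions in water, and converted to OD with a calibration factor of 5. Values are means of 2 biological replicates, and fold changes above 1.5 were set to NA.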

Experiment [2] concerns Escherichia coli IAI1. The experiment is described as above. The gist of the method:
as §1

Experiment [3] deals with Klebsiella aerogenes DSM 30053. The experiment is described as above. Put shortly:
as §1

Experiment [4] relates to Ruminococcus gnavus DSM 108212. The experiment is described as above. The gist of the method:
as §1

Experiment [5] deals with Klebsiella aerogenes DSM 30053. In words: fold change of Histamine concentration vs plate DMSO controls (fold change (ratio)); higher = more amine produced, active = hit call of the paper (significant change in both replicates, either direction). The gist of the method:
(§2)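 Amine values are fold changes relative to DMSO-only wells on the same plate. They derive from 27 h, 37 °C anaerobic mGAM cultures of four gut bacterial strains in 80 µL wells, dosed at 20 µM final, or 50 µM final for sweeteners. Extraction of the whole culture, LC–triple-quadrupole MS in dynamic MRM mode, external calibration curves and within-batch drift correction were used, with 2 biological replicates averaged.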

In experiment [6] the test system is Clostridium sporogenes DSM 1664. In words: fold change of Tryptamine concentration vs plate DMSO controls (fold change (ratio)); higher = more amine produced, active = hit call of the paper (significant change in both replicates, either direction). Put shortly:
as §2

For experiment [7], the system named is Ruminococcus gnavus DSM 108212. The description is as above. Put shortly:
as §2

Experiment [8] has as its system Escherichia coli IAI1. In words: fold change of Putrescine concentration vs plate DMSO controls (fold change (ratio)); higher = more amine produced, active = hit call of the paper (significant change in both replicates, either direction). The gist of the method:
as §2

The test system of experiment [9] is Klebsiella aerogenes DSM 30053. The description is as above. Put shortly:
as §2

The subject of experiment [10] is Escherichia coli IAI1. Kind of experiment: fold change of Cadaverine concentration vs plate DMSO controls (fold change (ratio)); higher = more amine produced, active = hit call of the paper (significant change in both replicates, either direction). Put shortly:
as §2

Experiment [11] deals with Klebsiella aerogenes DSM 30053. Described as above. Put shortly:
as §2

Experiment [12] has as its system Ruminococcus gnavus DSM 108212. In words: fold change of 2-Phenylethylamine concentration vs plate DMSO controls (fold change (ratio)); higher = more amine produced, active = hit call of the paper (significant change in both replicates, either direction). The gist of the method: as §2

Structures can show the parent of a compound that is named as a salt.

Regarding `OCCOCCN1CCN(C(c2ccccc2)c2ccc(Cl)cc2)CC1` (centres undefined) [Hydroxyzine dihydrochloride] (20 µM), the growth was 1.07 in experiment [1], 1.01 with Escherichia coli IAI1 [2], 1.05 in [3] and 0.906 in experiment [4]. The “fold change of Histamine concentration” value in experiment [5] is 0.909 (inactive). The “fold change of Tryptamine concentration” value in experiment [6] is 1.01 (inactive); in experiment [7] it was 1.02 (inactive). The “fold change of Putrescine concentration” value with Escherichia coli IAI1 [8] is 0.98 (inactive); in experiment [9], 0.966 (inactive). For the same compound, the figures for the “fold change of Cadaverine concentration” value (with Escherichia coli IAI1 [10]; in experiment [11]) were 0.968 (inactive) and 1.02 (inactive), respectively. In addition, in experiment [12], the “fold change of 2-Phenylethylamine concentration” value was 1.06 (inactive).
For the compound `C[C@@](Cc1ccc(O)c(O)c1)(NN)C(=O)O` [Carbidopa] (20 µM), the growth stood at 0.93 in experiment [1], 0.989 in the experiment with Escherichia coli IAI1 [2], 1.03 in experiment [3] and 0.905 in experiment [4]. For the same compound, in experiment [5], the “fold change of Histamine concentration” value is 0.98 (inactive). In addition, the figures for the “fold change of Tryptamine concentration” value in experiment [6] and in experiment [7] were 1.04 (inactive) and 1 (inactive), respectively. Besides, the entries for the “fold change of Putrescine concentration” value (in the experiment on Escherichia coli IAI1 [8]; in experiment [9]) were 1.05 (inactive) and 1.01 (inactive), respectively. Besides, the “fold change of Cadaverine concentration” value is 0.994 (inactive) in the experiment with Escherichia coli IAI1 [10] and 1 (inactive) in [11]. Besides, the “fold change of 2-Phenylethylamine concentration” value in experiment [12] was 0.963 (inactive).
As for `COc1ccc(C(=O)c2ccc(C)cc2)c(O)c1` [Mexenone] (20 µM), the growth in [1] was 0.644; with Escherichia coli IAI1 [2], 0.407; in [3], 0.378; in experiment [4], 0. The “fold change of Histamine concentration” value in [5] was 1.02 (inactive). Further, the results for the “fold change of Tryptamine concentration” value in experiment [6] and in experiment [7] were 1.01 (inactive) and 1.03 (inactive), respectively. Further, the “fold change of Putrescine concentration” value is 1.06 (inactive) in the experiment on Escherichia coli IAI1 [8] and 1.01 (inactive) in [9]. Moreover, the “fold change of Cadaverine concentration” value was 1.02 (inactive) with Escherichia coli IAI1 [10] and 0.998 (inactive) in [11]. For the same compound, in experiment [12], the “fold change of 2-Phenylethylamine concentration” value was 1.04 (inactive).
Regarding `CN(C)CCn1nnnc1SCC1=C(C(=O)O)N2C(=O)[C@@H](NC(=O)Cc3csc(N)n3)[C@H]2SC1` [Cefotiam hydrochloride] (20 µM), the growth in experiment [1] is 0; in the experiment on Escherichia coli IAI1 [2], 0.00521; in experiment [3], 1.05; in [4], 0.248. For the same compound, in experiment [5], the “fold change of Histamine concentration” value was 1.27 (inactive). For the same compound, the “fold change of Tryptamine concentration” value in experiment [6] was 0.0154 (active); in experiment [7], 0.0411 (active). The “fold change of Putrescine concentration” value with Escherichia coli IAI1 [8] was 0.121 (active); in experiment [9], 1.08 (inactive). Further, the “fold change of Cadaverine concentration” value is 0.522 (active) in the experiment on Escherichia coli IAI1 [10] and 1.14 (inactive) in experiment [11]. For the same compound, the “fold change of 2-Phenylethylamine concentration” value in [12] was 0.0464 (active).
Consider `CC(C)(C)NC(=O)[C@@H]1CN(Cc2cccnc2)CCN1C[C@@H](O)C[C@@H](Cc1ccccc1)C(=O)N[C@H]1c2ccccc2C[C@H]1O` [Indinavir sulfate] (20 µM), for which the growth in experiment [1] was 1.29; in the experiment on Escherichia coli IAI1 [2], 1.01; in [3] it was 1.04; in [4], 0.985. Besides, the “fold change of Histamine concentration” value in [5] is 0.966 (inactive). In addition, the “fold change of Tryptamine concentration” value in [6] was 1.04 (inactive); in experiment [7], 1.05 (inactive). Besides, the “fold change of Putrescine concentration” value is 1.02 (inactive) with Escherichia coli IAI1 [8] and 1.03 (inactive) in experiment [9]. The “fold change of Cadaverine concentration” value is 1.05 (inactive) with Escherichia coli IAI1 [10] and 1 (inactive) in [11]. Besides, the “fold change of 2-Phenylethylamine concentration” value in experiment [12] is 1.02 (inactive).
As for `CC1=C(/C=C/C(C)=C/C=C/C(C)=C/C(=O)O)C(C)(C)CCC1` [Retinoic acid] (20 µM), the growth worked out at 1.05 in [1], 0.973 in the experiment on Escherichia coli IAI1 [2], 1.1 in experiment [3] and 1.04 in experiment [4]. In addition, the “fold change of Histamine concentration” value in [5] is 0.947 (inactive). The “fold change of Tryptamine concentration” value in [6] and in [7] was 1.03 (inactive) in each case. Also, the “fold change of Putrescine concentration” value was 1.01 (inactive) in the experiment with Escherichia coli IAI1 [8] and 1.02 (inactive) in experiment [9]. The “fold change of Cadaverine concentration” value in the experiment on Escherichia coli IAI1 [10] was 0.989 (inactive); in [11], 1.01 (inactive). For the same compound, the “fold change of 2-Phenylethylamine concentration” value in [12] was 0.997 (inactive).
For the compound `Cc1cc(C#N)cc(C)c1Oc1nc(Nc2ccc(C#N)cc2)nc(N)c1Br` [Etravirine] (20 µM), the growth amounted to 1.06 in experiment [1], 1.01 in the experiment on Escherichia coli IAI1 [2], 1.13 in [3] and 1.03 in experiment [4]. Also, the “fold change of Histamine concentration” value in experiment [5] was 1.01 (inactive). The “fold change of Tryptamine concentration” value was 1.03 (inactive) in [6] and 0.995 (inactive) in experiment [7]. The results for the “fold change of Putrescine concentration” value (in the experiment on Escherichia coli IAI1 [8]; in [9]) were 1.03 (inactive) and 1 (inactive), respectively. Further, the “fold change of Cadaverine concentration” value was 1.04 (inactive) in the experiment with Escherichia coli IAI1 [10] and 0.981 (inactive) in experiment [11]. Further, the “fold change of 2-Phenylethylamine concentration” value in [12] is 1.03 (inactive).
`CC(=O)OCC1=C(C(=O)O)N2C(=O)[C@@H](NC(=O)Cc3cccs3)[C@H]2SC1` [Cephalothin sodium salt] (20 µM): the growth in experiment [1] worked out at 0; in the experiment with Escherichia coli IAI1 [2], 1.29; in experiment [3], 1.11; in experiment [4], 0.125. Further, the “fold change of Histamine concentration” value in [5] is 1.1 (inactive). For the same compound, the “fold change of Tryptamine concentration” value in experiment [6] was 0.0346 (active); in experiment [7], 0.0635 (active). The “fold change of Putrescine concentration” value with Escherichia coli IAI1 [8] was 1.17 (inactive); in experiment [9], 1.02 (inactive). Besides, the “fold change of Cadaverine concentration” value in the experiment on Escherichia coli IAI1 [10] is 1.62 (inactive); in experiment [11] it was 1.01 (inactive). For the same compound, the “fold change of 2-Phenylethylamine concentration” value in experiment [12] was 0.0703 (active).
For `O=C(O)CCCC[C@@H]1SC[C@@H]2NC(=O)N[C@@H]21` [Biotin] (20 µM), the growth in experiment [1] was 1.02; in the experiment with Escherichia coli IAI1 [2], 0.975; in experiment [3], 0.981; in [4] it was 1.12. Further, the “fold change of Histamine concentration” value in [5] was 1.02 (inactive). Besides, the “fold change of Tryptamine concentration” value in experiment [6] was 0.954 (inactive); in experiment [7], 1.03 (inactive). Also, the “fold change of Putrescine concentration” value with Escherichia coli IAI1 [8] is 0.982 (inactive); in experiment [9], 1.02 (inactive). Further, the figures for the “fold change of Cadaverine concentration” value (with Escherichia coli IAI1 [10]; in [11]) were 1.01 (inactive) and 0.997 (inactive), respectively. Moreover, the “fold change of 2-Phenylethylamine concentration” value in [12] is 1.06 (inactive).
`CC(C)(C)C(=O)C(Oc1ccc(Cl)cc1)n1ccnc1` (centres undefined) [Climbazole] (20 µM): the growth in experiment [1] turned out to be 1.22; with Escherichia coli IAI1 [2], 1.05; in [3], 1.07; in experiment [4] it was 0.922. Further, in [5], the “fold change of Histamine concentration” value was 0.96 (inactive). Also, the “fold change of Tryptamine concentration” value is 1.04 (inactive) in experiment [6] and 0.979 (inactive) in experiment [7]. The “fold change of Putrescine concentration” value in the experiment on Escherichia coli IAI1 [8] was 1.04 (inactive); in experiment [9] it was 1.02 (inactive). Further, the results for the “fold change of Cadaverine concentration” value (in the experiment with Escherichia coli IAI1 [10]; in experiment [11]) were 0.968 (inactive) and 1.01 (inactive), respectively. Moreover, the “fold change of 2-Phenylethylamine concentration” value in [12] was 1.03 (inactive).
With `CCOc1ccc(NC(C)=O)cc1` [Phenacetin] (20 µM), the growth was 1.11 in [1], 1.02 in the experiment on Escherichia coli IAI1 [2], 1.01 in experiment [3] and 1.3 in experiment [4]. In addition, in experiment [5], the “fold change of Histamine concentration” value is 1.03 (inactive). The results for the “fold change of Tryptamine concentration” value in experiment [6] and in [7] were 0.966 (inactive) and 0.999 (inactive), respectively. Further, the “fold change of Putrescine concentration” value in the experiment on Escherichia coli IAI1 [8] was 1.07 (inactive); in [9] it was 1.02 (inactive). In addition, the “fold change of Cadaverine concentration” value in the experiment with Escherichia coli IAI1 [10] was 0.997 (inactive); in [11], 1.01 (inactive). The “fold change of 2-Phenylethylamine concentration” value in experiment [12] was 0.992 (inactive).
Consider `OC[C@@H](O)[C@@H](O)[C@@H](O)[C@@H](O)CO` [Allitol] (50 µM), for which the growth in [1] came out at 0.907; with Escherichia coli IAI1 [2] it was 1.08; in experiment [3], 1.11; in experiment [4], 0.986. The “fold change of Histamine concentration” value in experiment [5] was 0.908 (inactive). For the same compound, the “fold change of Tryptamine concentration” value is 1 (inactive) in experiment [6] and 0.953 (inactive) in [7]. The figures for the “fold change of Putrescine concentration” value (with Escherichia coli IAI1 [8]; in experiment [9]) were 1.02 (inactive) and 1.03 (inactive), respectively. Also, the “fold change of Cadaverine concentration” value is 0.992 (inactive) in the experiment on Escherichia coli IAI1 [10] and 1.02 (inactive) in experiment [11]. Moreover, the “fold change of 2-Phenylethylamine concentration” value in [12] is 0.932 (inactive).
